GDH-TPI counter-1 – GDH-TPI coupling enzyme inhibitors, primary screen, artefact control for M. tuberculosis FBA inhibitor project, biochemical, absorbance, full deck; GDH-TPI coupled enzyme counterscreen, NADH absorbance; inhibition, % at 4.8 µM; 1.2% of 360,000 active; AID 588335, 2011; in the data active = inhibition above about 30%;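 note: 0% = DMSO wells and 100% = wells lacking the enzyme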
Mtb FBA inh – Mtb FBA enzyme inhibitors, primary screen, biochemical, fluorescence, strain H37Rv. inhibition, % at 1 µM. 2.3% of 360,000 active. purified M. tuberculosis FBA, fluorescence read-out; in the data active = inhibition above about 27%;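 note: 0% = vehicle and 100% = reference inhibitor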
Target sequence (P9WQA3 whole entry, looked up): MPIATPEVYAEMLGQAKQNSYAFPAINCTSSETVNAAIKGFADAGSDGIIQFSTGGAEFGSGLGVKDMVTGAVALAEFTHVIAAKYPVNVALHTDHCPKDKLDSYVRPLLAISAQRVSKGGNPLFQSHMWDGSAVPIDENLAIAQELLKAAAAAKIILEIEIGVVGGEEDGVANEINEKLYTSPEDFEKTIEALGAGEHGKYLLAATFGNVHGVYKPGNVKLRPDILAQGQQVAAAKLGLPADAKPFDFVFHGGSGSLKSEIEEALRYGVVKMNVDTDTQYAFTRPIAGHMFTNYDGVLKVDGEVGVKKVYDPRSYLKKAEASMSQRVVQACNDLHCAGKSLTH
Rv3671c protease – Rv3671c serine protease inhibitors, primary screen, biochemical, fluorescence polarization, M. tuberculosis H37Rv; P9WHR9; inhibition, % at 5.96 µM; 0.048% of 320,000 active; AID 2606, 2010; in the data active = inhibition above about 38%;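 note: extracellular domain of Rv3671c used as enzyme; 0% = enzyme with DMSO and 100% = no enzyme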
Mtb bLac sens – beta-lactam sensitization of Mtb H37Rv, H37Rv; M. tuberculosis H37Rv growth with meropenem, percent inhibition; AID 434955, 2010; 0.27% of 330,000 active; inhibition, % at 25 µM;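 note: growth measured after seven days incubation then overnight dye step; 0% = bacteria only wells and 100% = bacteria with antibiotic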
UGM FP inh – M. tuberculosis UGM enzyme inhibitors, primary screen, biochemical, fluorescence polarization, single point. UDP-galactopyranose mutase (Mycobacterium tuberculosis (strain ATCC 25618 / H37Rv)), …. purified UGM, fluorescence polarization probe displacement. inhibition, % at 10 µM. 0.06% of 320,000 active. AID 504406, 2011; in the data active = inhibition above about 10%, passing the limit was not always enough; inconclusive = no clear call, values can overlap the other calls
Mtb FBA inh conf – M. tuberculosis aldolase blockers, biochemical, fluorescence, strain H37Rv, confirmation | shares compounds with Mtb FBA inh | purified M. tuberculosis FBA, fluorescence read-out | inhibition, % at 1 µM | 78% of 5,600 active | AID 651616, 2012; in the data active = inhibition above about 27%;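 note: 0% = vehicle wells and 100% = reference inhibitor wells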
GDH-TPI counter-2 – GDH-TPI coupling enzyme inhibitors, artefact control for M. tuberculosis FBA inhibitor project, biochemical, fluorescence, high throughput; shares compounds with Mtb FBA inh; GDH-TPI coupled enzyme counterscreen; inhibition, % at 1 µM; 81% of 5,600 active; AID 652141, 2013; in the data active = inhibition above about 10%
GDH-TPI dose – GDH-TPI coupling enzyme inhibitors, dose response, artefact control for M. tuberculosis FBA inhibitor project, biochemical, fluorescence, IC50. shares compounds with Mtb FBA inh. GDH-TPI coupled enzyme assay, artifact counterscreen. 79% of 170 active. AID 652145, 2013. IC50, µM
* marks the source's active call; other numbers are inactive results; ? = inconclusive; · = no result shown; + = active, no number. The list is not random: actives were taken first. Their share in the collection is about 3.5%. Unless noted, the rule behind the calls is not given here.

SMILES	GDH-TPI counter-1	Mtb FBA inh	Rv3671c protease	Mtb bLac sens	UGM FP inh	Mtb FBA inh conf	GDH-TPI counter-2	others
Cc1ccc(C(=O)c2ccccc2C(=O)OCC(=O)NCC2CCCO2)cc1 (stereo not given)	-5.4	0.6	-3.0	-4.0	1.1	·	·
CC[C@@]1(O)C(=O)OCc2c1cc1n(c2=O)Cc2cc3c(NC(=O)CN)cccc3nc2-1	25.0	66.0*	-2.7	6.0	-4.4	47.5*	36.3*
Cc1ccc(-n2c(=O)c3c(c4cc(C)ccc4n3C)n(CC(=O)NCC3CCCO3)c2=O)cc1 (stereo not given)	15.9	62.9*	·	·	·	53.7*	50.0*
CCNC(=S)N1CCc2cc(OC)c(OC)cc2C1COc1ccccc1OC (stereo not given)	-5.0	38.1*	0.2	-6.1	0.0	+	+
O=C(O)c1ccccc1NC(=O)N1CCOCC1	2.5	32.5*	6.2	2.0	0.2	111.9*	89.6*
Cc1ccc(/C=N/NC(=S)NCCc2ccccc2)s1	7.0	0.2	5.5	2.1	-1.3	·	·
COC(=O)c1cc(OC)nc2c1c(=O)n(C)c(=O)n2C	7.3	110.3*	7.6	-6.4	1.2	·	+
Cn1c(=N)c(S(=O)(=O)c2ccc(F)cc2)cc2c(=O)n3ccccc3nc21	-5.2	10.1	8.4	-5.1	-0.6	·	·
CN(C)CCNC(=O)C1CCN(S(=O)(=O)c2ccc3ccccc3c2)CC1	1.0	2.4	-11.9	-3.8	0.1	·	·
COc1ccc2c(c1)c1ncn(Cc3ccc(F)cc3)c(=O)c1n2C	0.8	50.9*	2.4	-10.1	-1.1	3.0	-2.4
COc1cc(OC)cc(-c2c(-c3ccc(F)cc3)c3cc(-c4cccc5[nH]ccc45)ccc3n2C)c1	28.6	47.8*	4.5	7.9	-1.3	5.1	-8.5
Cn1c(=O)c2c(SCC(=O)Nc3ccccc3F)nc(-c3ccccc3F)nc2n(C)c1=O	5.8	-1.2	-5.6	-2.3	-1.1	·	·
CCOC(=O)C1(Cc2cccc(F)c2)CCN(Cc2c(C)nn(CC)c2C)CC1	-4.9	-2.8	5.9	-9.9	-5.3	·	·
CC(C)(C)c1ccc(C(=O)NCc2cccnc2)cc1	10.1	-2.1	-3.4	4.1	0.9	·	·
O=C(Nc1cnccn1)Nc1ccccc1F	-5.9	-1.1	-10.4	-14.7	-1.7	·	·
COc1ccc(Br)cc1/C=N/NC(=O)c1cc(OC)c(OC)c(OC)c1	26.3	6.5	-10.6	-2.1	1.0	·	·
CCOP(=S)(OCC)Oc1ccc2c(C)c(Cl)c(=O)oc2c1	9.7	8.6	·	·	·	·	·
CC1=C(C(=O)OC(C)C)C(c2cccnc2)C2=C(CCCC2=O)N1 (stereo not given)	14.7	36.4*	-1.1	-3.4	0.6	2.5	-2.0
Cc1ccc(C)c(N(C(=O)c2snc(C(N)=O)c2N)C(C(=O)NCC2CCCO2)c2cccs2)c1 (stereo not given)	0.3	35.8*	-17.9	-7.1	-1.2	18.9	7.1
CCC(=O)Nc1c(-c2ccc3ccccc3c2)nc2ccccn12	15.4	50.2*	-5.2	-0.4	-1.5	62.3*	75.3*
O=C1OC2(c3ccccc31)c1cc(I)c(O)c(I)c1Oc1c2cc(I)c(O)c1I	·	·	-343.9	29.9	-4.3	·	·
COc1ccc(OCC(=O)NCc2cccnc2)cc1	6.8	-5.3	2.5	-0.5	4.2	·	·
CSCCC(NC(=O)COc1cccc2ccccc12)C(=O)O (stereo not given)	2.4	2.7	3.5	1.6	-1.1	·	·
COCCCn1c(SCC(=O)Nc2ccc(NC(C)=O)cc2)nc2sc3c(c2c1=O)CCC3	11.3	0.2	-9.8	1.6	1.4	·	·
O=C(O)c1ccc(C(=O)Nc2cccc3ccccc23)c(C(=O)O)c1	8.6	53.9*	·	7.1	4.3	155.2*	111.5*
SMILES	GDH-TPI counter-1	Mtb FBA inh	Rv3671c protease	Mtb bLac sens	UGM FP inh	Mtb FBA inh conf	GDH-TPI counter-2	others
Nc1c(C(=O)NCCN2CCOCC2)c2nc3ccccc3nc2n1-c1cccc(F)c1	22.9	103.8*	0.1	-8.3	0.2	-5.3	-6.5
Nc1nc2ncc(CNc3ccc(C(=O)N[C@@H](CCC(=O)O)C(=O)O)cc3)nc2c(=O)[nH]1	16.7	44.3*	-0.4	0.2	2.6	113.1*	90.1*
Cc1cc(C)c(NC(=O)CN2C(=O)NC3(CCCc4ccccc43)C2=O)c(Cl)c1 (stereo not given)	13.4	2.7	-3.3	-9.8	0.5	·	·
Cc1ccccc1/C=N/N=C1/NC(=O)CCS1	31.7*	29.0*	14.5	-10.9	1.5	127.9*	90.3*
Cc1cccn2c(=O)c3cc(C(=O)NC4CCCC4)n(C)c3nc12	4.7	21.3	-13.2	-2.3	1.7	·	·
O=C(NC1CCC(O)CC1)c1cc(-c2ccco2)nc2ccccc12 (stereo not given)	3.2	62.5*	3.1	-8.1	-1.5	53.3*	37.8*
CCOC(=O)c1sc(/N=C/N(C)C)c(C(=O)OCC)c1C	21.4	-0.5	-3.7	7.4	3.0	·	·
O=C(NCCc1ccccc1)c1ccc(S(=O)(=O)N2CCCC2)cc1	6.5	5.0	2.4	-8.8	-0.6	·	·
O=C(c1ccc2ccccc2c1O)N1CCCCC1	17.7	1.2	·	·	·	·	·
CCOc1ccc2[nH]c(C)c(CN3CCN(CC)CC3)c(=O)c2c1	12.7	5.8	-5.1	-10.5	0.2	·	·
O=C(O)c1ccccc1NCN1C(=O)C2CC=C(Cl)CC2C1=O (stereo not given)	0.0	39.8*	1.4	4.1	1.9	24.1	28.5*
COc1ccc(CCn2c(=N)c(C(=O)NCC3CCCO3)cc3c(=O)n4ccccc4nc32)cc1OC (stereo not given)	11.8	-3.7	-2.0	-2.6	-2.0	·	·
CCCCc1cc(=O)oc2cc(C)cc(OCC(=O)N[C@@H](CSCc3ccccc3)C(=O)O)c12	9.8	45.8*	-4.2	0.3	-1.4	128.4*	99.2*
OCc1ccc(-c2nn(Cc3ccccc3)c3ccccc23)o1	18.1	58.3*	-11.6	5.6	1.6	81.7*	66.6*
COc1ccc(CCN(C)C(=O)COc2cccc(-n3cnnn3)c2)cc1OC	-2.6	-0.7	-10.5	-9.2	2.5	·	·
CCOC(=O)Nc1nnc(-c2ccc(OC)cc2)s1	7.8	51.9*	-0.2	4.3	-1.3	158.4*	121.0*
CCOC(=O)c1sc2nc(C)nc(NCc3ccc(F)cc3)c2c1C	14.9	41.2*	-19.1	7.0	-1.1	44.3*	45.6*
COc1ccccc1CCC(=O)Nc1ccc2c(c1)CN(Cc1ccc(C)o1)CC2	17.7	3.3	-2.4	28.1	2.9	·	·
